M1 antag: human CHRM1 antagonism | P11229 | CHO-K1 hM1, Fluo-8 calcium fluorescence, ACh EC80 antagonist | inhibition, % at 3 µM | 360,000 compounds, 1.3% hits | AID 588852;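 active = percent inhibition above its own plate's cutoff, namely the mean of that plate's compound wells plus 3 SD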;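 note: peak over basal fluorescence ratio during 140 s after agonist addition; 0% = ACh EC80 plus DMSO and 100% = DMSO alone without agonist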
Target sequence (P11229 whole entry, looked up): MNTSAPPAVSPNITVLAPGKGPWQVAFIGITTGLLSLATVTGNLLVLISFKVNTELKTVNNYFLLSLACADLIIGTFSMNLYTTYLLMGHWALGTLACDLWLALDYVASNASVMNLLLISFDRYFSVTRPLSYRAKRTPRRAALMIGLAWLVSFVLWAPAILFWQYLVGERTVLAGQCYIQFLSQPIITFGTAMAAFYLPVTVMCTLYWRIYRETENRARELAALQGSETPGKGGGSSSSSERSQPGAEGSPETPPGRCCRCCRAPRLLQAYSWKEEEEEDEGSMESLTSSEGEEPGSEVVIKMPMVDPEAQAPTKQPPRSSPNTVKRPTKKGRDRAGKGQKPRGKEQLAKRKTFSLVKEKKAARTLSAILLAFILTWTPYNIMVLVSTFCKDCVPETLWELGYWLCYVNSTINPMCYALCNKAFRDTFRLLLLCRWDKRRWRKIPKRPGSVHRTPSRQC
CHRM1 agonist: activates human CHRM1 receptor. P11229. CHO-K1 hM1, Fluo-8 calcium fluorescence, agonist mode; 0% DMSO, 100% acetylcholine EC100. activation, % at 3 µM. 360,000 compounds, 0.33% hits. AID 588814;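 active = activation above the run's mean compound activation plus 3 SD, cut at about 16% in these data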;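 note: peak over basal fluorescence ratio within a 140 s kinetic read after compound addition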
CHRM1 PAM: positive allosteric modulators of human M1 muscarinic receptor. CHO-K1 hM1, Fluo-8 calcium fluorescence, ACh EC20; 0% = ACh EC20, 100% = maximal ACh. activation, % at 3 µM. 360,000 compounds, 0.088% hits; in the data active = activation above about 19%, passing the limit was not always enough
M1 PAM parental: M1 PAM counterscreen hit in parental CHO-K1 cells. 360,000 compounds, 0.02% hits. ATP EC20, Fluo-8 calcium fluorescence; 0% at ATP EC20, 100% at ATP max. activation, % at 3 µM;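 active = activation above the run cutoff, the mean activation of all test compounds plus 3 SD, cut at about 40% in these data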;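 note: peak over basal fluorescence ratio in a 140 s read after ATP addition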
CHO-K1 Ca antag: counter-screen for M1 antagonists: effect in parental CHO-K1 cells; ATP-induced calcium, Fluo-8 fluorescence; inhibition, % at 3 µM; 360,000 compounds, 0.6% hits; AID 602250;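 active = inhibition above a per-plate cutoff, the plate's mean sample inhibition plus 3 SD, cut at about 24% in these data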;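 note: 0% = DMSO plus EC80 ATP and 100% = DMSO alone without ATP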
CHO-K1 Ca ag: M1 agonist counterscreen hit in parental CHO-K1 cells. Fluo-8 calcium fluorescence; scaled to maximal ATP response, vehicle zero. activation, % at 3 µM. 360,000 compounds, 0.48% hits. AID 602248; in the data active = activation above about 15%;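 note: untransfected CHO-K1 host cells lacking M1 receptor as counterscreen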
* marks the source's active call; other numbers are inactive results; / = no result given. Compounds with a hit are over-represented: about 2.3% of the library has one in this group of screens.

SMILES	M1 antag	CHRM1 agonist	CHRM1 PAM	M1 PAM parental	CHO-K1 Ca antag	CHO-K1 Ca ag
CCN1/C(=C/C=C/C=C/C=C/c2sc3ccccc3[n+]2CC)Sc2ccccc21	0	-8	-2	11	-8	0
CSCCC(NC(=O)c1ccccc1Cl)C(=O)NCC1COc2ccccc2O1 (stereo not drawn)	31*	-2	-13	-31	16	0
Cc1[nH]c(=O)sc1C(=O)NCc1ccc([N+](=O)[O-])cc1	-8	-1	8	-11	35*	0
Cc1ccc(S(=O)(=O)NNC(=O)c2c(O)c3ccccc3[nH]c2=O)cc1	2	-2	0	18	-2	16*
Cc1oc(-c2cccc3ccccc23)nc1CN1CCN(c2ncnc3ccccc23)CC1	7	-10	-9	11	-2	23*
COc1cccc(C(=O)NC(=S)Nc2ccc(N3CCCC3)cc2)c1	11	-5	-5	11	-12	0
OCC1(Cc2ccccc2Cl)CCN(C/C=C/c2ccccc2)CC1	62*	-5	-26	4	3	3
COCCN(C(=O)CSc1nc2ccccc2c(=O)n1C(C)COC)c1c(N)n(Cc2ccccc2)c(=O)[nH]c1=O (stereo not drawn)	7	-13	-22	6	4	1
CNC(=O)Nc1ccc2snnc2c1	17	-2	-8	-7	26*	0
Cc1ccc(C(=O)Sc2cccccc2=O)cc1	33*	2	-3	-5	35*	4
Cc1ccnc(NS(=O)(=O)c2ccc(NC(=O)Cc3ccccc3)cc2)n1	4	-4	0	-10	25*	0
CCN(CC)S(=O)(=O)c1cccc(NC(=O)COC(=O)c2[nH]c(C)c(C(C)=O)c2C)c1	31*	4	-16	7	8	8
c1ccc(C2CCC(N3CCNCC3)CC2)cc1 (stereo not drawn)	-5	-10	4	11	-5	1
CCOC(=S)SCC(=O)Nc1nc(-c2ccccc2)cs1	-8	-6	6	19	-8	5
O=C(COC(=O)c1cc(S(=O)(=O)N2CCCC2)ccc1O)Nc1ccc(SC(F)F)cc1	10	5	-4	14	12	15*
C#Cc1cccc(NC(=O)c2ccc3c(c2)C(=O)N(Cc2cccnc2)C3=O)c1	34*	2	-11	-9	6	15
CCOC(=O)Cn1c(=O)oc2cc(S(=O)(=O)Nc3ccc(F)cc3)ccc21	-2	31*	7	1	-3	8
CCOc1ccc(C(=O)C(C)OC(=O)CN2C(=O)NC(C)(C)C2=O)cc1 (stereo not drawn)	-11	-2	6	-16	14	9
NS(=O)(=O)c1ccc(CCNC(=O)Cc2cccs2)cc1	-6	-2	2	-1	1	0
Cc1c(C(=O)N2CCN(c3ccccc3)CC2)oc2c(Cl)cccc12	-7	-1	8	13	-21	0
CCN(CC)S(=O)(=O)c1cc(NC(=O)CNc2cccc(S(=O)(=O)N3CCCC3)c2)ccc1C	29*	-1	-6	-4	19	7
CN(C)/C=N/NC(=O)c1ccc(Cl)cc1	4	-7	0	21	-6	3
c1ccc(-c2nn3c(C4CCCCC4)nnc3s2)nc1	-5	-1	4	14	-2	0
OC(CCN1CCC2CCC(C2)C1)c1ccc(Br)cc1 (stereo not drawn)	37*	-5	-25	3	-10	1
CCOC(=O)CC1Sc2ccccc2NC1=S (stereo not drawn)	-1	0	4	13	-2	0
SMILES	M1 antag	CHRM1 agonist	CHRM1 PAM	M1 PAM parental	CHO-K1 Ca antag	CHO-K1 Ca ag
OCC1(Cc2ccc(Cl)cc2)CCN(Cc2ccccc2F)CC1	9	-8	-11	-1	0	2
COc1cccc(CN2CCC2(C)C(=O)Nc2ccc3c(c2)OCO3)c1F (stereo not drawn)	-13	1	9	26	-15	1
COc1ccccc1C(=O)Nc1nc(-c2ccc(S(=O)(=O)N3CCOCC3)cc2)cs1	57*	5	-18	-32	21	9
C[C@@H]1CN(C2CCN(Cc3nc(C(c4ccccc4)c4ccccc4)no3)CC2)C[C@H](C)O1	1	-13	-21	11	-3	0
N#CC1=C2SCN(Cc3ccccc3)CN2C(=O)CC1c1cccs1 (stereo not drawn)	-2	-6	-3	1	27*	1
Cc1nc(SCc2ccc(Cl)cc2)ncc1C(=O)O	2	-1	-5	1	17	21*
NC1=NC2CS(=O)(=O)CC2S1 (stereo not drawn)	10	1	-4	-6	8	4
COC(=O)c1ccccc1OCCN1CCCCCC1	-4	-9	-5	-9	7	0
CCOc1ccc(NC(=O)CC2C(=O)N(c3ccccc3)C(=O)N2CCc2cccs2)cc1 (stereo not drawn)	8	-6	0	-4	8	2
OC(c1ccccn1)C1CCN(Cc2nc(C(c3ccccc3)c3ccccc3)no2)CC1 (stereo not drawn)	-8	-12	4	13	-5	1
CC1(C(=O)Nc2ccc3c(c2)OCCO3)CCC(=O)N1CC(F)(F)F (stereo not drawn)	-9	-5	11	13	3	1
CCOc1cccc(-c2c(C(=O)N/N=C/c3cccs3)nnn2-c2nonc2N)c1	-5	20*	21	31	-14	25*
CN(C(=O)CSc1nnc(-c2ccncc2)n1Cc1ccccc1)C1CCS(=O)(=O)C1 (stereo not drawn)	-6	-6	6	12	-14	1
COc1cc2c(cc1O)C(CSC)Cc1cc3c(cc1N(C)CC2)OCO3 (stereo not drawn)	-9	-4	5	16	-11	0
Cn1c(=O)[nH]c(=O)c2c1nc(N1CCCCC1)n2C/C=N/NC(=O)c1cc(Br)ccc1O	-2	7	1	-9	5	26*
Cc1cc(-c2ccccc2)n2nc(N)nc2n1	-2	-2	6	0	-11	0
C[C@@]12C(=O)Nc3ccc(Cl)cc3C(=O)N1[C@H]1c3cc(Cl)ccc3OC[C@@H]1[C@@H]2c1ccccc1	18	-5	-11	-23	1	0
O=S(=O)(c1ccc(N2CCN(c3ccc(F)cc3)CC2)cc1)N1CCCC1	-8	-4	7	2	-3	0
CCOCCCNC(=O)c1[nH]c(C)c(C(C)=O)c1C	-11	-1	3	-5	24*	0
O=C(c1ccc(NC2=NC3CS(=O)(=O)CC3S2)cc1)N(CCO)Cc1ccccc1 (stereo not drawn)	-10	0	3	-2	36*	0
OC12CCCCC1C(c1ccc3c(c1)OCO3)N(Cc1ccc(F)cc1)CC2 (stereo not drawn)	-5	-3	8	11	7	27*
CCN(CC)CCC#CC(O)(c1ccccc1)C1CCCCC1 (stereo not drawn)	99*	-14	-37	13	-20	3
CCOC(=O)C1(CCOC)CCN(C(=O)c2ccc(CSC)o2)CC1	-15	-3	7	1	-3	2

Assay outcomes deposited in PubChem BioAssay by The Scripps Research Institute Molecular Screening Center.
